# Records with an inconclusive call do not appear. The source made the active and inactive calls. Calls come from the whole dose curve; as a rule, active = well fitted curve in the direction sought with a large enough effect; inconclusive = small, poorly fitted or top-dose-only effect, or another doubt; inactive = no such curve, though single readings can be large or run the other way.
# Biological target: Polyunsaturated fatty acid lipoxygenase ALOX15 (Homo sapiens) (UniProt P16050)
# Assay: Counterscreen qHTS for inhibitors of human arachidonate 12S-lipoxygenase (ALOX12): ALOX15 Assay
# Conditions: purified ALOX15 enzyme activity; series mostly up to 110 µM
# Summary of the method: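 Xylenol orange–ferric complex formation, read as the 573 nm to 405 nm absorbance ratio, tracks product from 50 uM arachidonic acid turned over for 30 min at RT. Enzyme is 40 nM ALOX15, pH 7.5 HEPES buffer, compound-preincubated 15 min.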
# Sequence of Polyunsaturated fatty acid lipoxygenase ALOX15 (Homo sapiens) (P16050 whole entry, looked up): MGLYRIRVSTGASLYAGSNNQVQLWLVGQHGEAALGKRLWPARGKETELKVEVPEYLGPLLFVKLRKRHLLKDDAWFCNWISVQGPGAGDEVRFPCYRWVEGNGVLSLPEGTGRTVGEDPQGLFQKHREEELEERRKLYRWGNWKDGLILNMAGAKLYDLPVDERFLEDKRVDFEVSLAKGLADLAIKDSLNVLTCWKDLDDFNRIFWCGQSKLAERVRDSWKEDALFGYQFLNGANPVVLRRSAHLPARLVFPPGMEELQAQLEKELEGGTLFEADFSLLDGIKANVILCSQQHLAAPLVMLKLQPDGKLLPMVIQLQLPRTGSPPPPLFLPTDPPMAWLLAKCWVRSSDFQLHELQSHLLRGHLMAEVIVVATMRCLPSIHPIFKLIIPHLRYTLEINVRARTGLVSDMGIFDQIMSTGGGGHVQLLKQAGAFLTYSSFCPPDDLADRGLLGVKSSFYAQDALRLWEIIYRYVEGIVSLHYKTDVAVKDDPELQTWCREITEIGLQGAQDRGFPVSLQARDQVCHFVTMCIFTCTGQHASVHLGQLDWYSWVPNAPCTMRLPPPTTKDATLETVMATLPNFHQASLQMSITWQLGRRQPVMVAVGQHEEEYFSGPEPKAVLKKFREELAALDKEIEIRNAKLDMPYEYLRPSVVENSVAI
row,Compound,outcome
1,O=C(c1ccccc1F)N1CCC2(C1)C(=O)N(c1ccccc1)c1ccccc12 (stereo not drawn),inactive
2,CN1CC(=O)N(C2CCNCC2)Cc2c(NCCc3cccc(F)c3)ncnc21,inactive
3,CC(=O)NCCC(=O)N1Cc2ccccc2CC2(CCCN2CC2CCNC2)C1 (stereo not drawn),inactive
4,CN1CCC2(Cc3ccccc3CN(C(=O)CCN)C2)C1 (stereo not drawn),inactive
5,NCC(C1CCCCC1)N1CCCC1 (stereo not drawn),inactive
6,O=C1NC2(Cc3ccccc31)CN(C(=O)c1cccc3c1OC(F)(F)O3)C2,inactive
7,O=C1Nc2ccccc2C12CCN(S(=O)(=O)c1ccccc1)C2 (stereo not drawn),inactive
8,CC1C=CC(C)N1c1ncnc2c1CN(C1CCNCC1)C(=O)CN2C (stereo not drawn),inactive
9,CC(C)OCCCNc1ncnc2c1CN(C1CCCNCC1)C(=O)CN2C (stereo not drawn),inactive
10,O=C(c1ccc2c(c1)OCO2)N1CCC(c2nnc3n2CCNC3)CC1,inactive
11,NCCC(=O)N1CCCC2(Cc3ccccc3CN2C(=O)c2ccccc2)C1 (stereo not drawn),inactive
12,CN(c1ccccc1)C1CNC1,inactive
13,O=C(c1ccc(C(F)(F)F)cc1)N1CCn2c(nnc2C2CCCNC2)C1 (stereo not drawn),inactive
14,CN1CC(=O)N(C2CCCNC2)Cc2c(NCC(C)(C)C)ncnc21 (stereo not drawn),inactive
15,CNCc1cccn1C,inactive
16,CN1CC(=O)N(C2CCNC2)Cc2c1ncnc2N1CCC(N2CCCCC2)CC1 (stereo not drawn),inactive
17,CCc1ccc(CN2CCCC23Cc2ccccc2CNC3=O)cc1 (stereo not drawn),inactive
18,CC1CCCN1c1ncnc2c1CN(C1CCCNCC1)C(=O)CN2C (stereo not drawn),inactive
19,COc1cccc([S+](=O)([O-])N2CCCC3(CC(c4cccnc4)=NO3)C2)c1 (stereo not drawn),inactive

row,Compound,outcome
1,O=C1NCc2ccccc2CC12CCN(Cc1cnc3ccccc3c1)C2 (stereo not drawn),inactive
2,CNC(=O)c1cnn2c1CN(C(=O)c1ccccc1)CC2,inactive
3,CNC(C)c1cccc(OC)c1 (stereo not drawn),inactive
4,O=C1NC2(Cc3ccccc31)CN(C(=O)c1ccc3c(c1)OCO3)C2,inactive
5,CCC(=O)N1Cc2ccccc2CC2(CCCCN2CC2CCNC2)C1 (stereo not drawn),inactive
6,CC(=O)NCCCC(=O)N1CCOC2(CCN(C(=O)CCCN)CC2)C1,inactive
7,C[S+](=O)([O-])N1CC2(Cc3ccccc3NC2=O)C1,inactive
8,O=c1[nH]c(C2CCN(Cc3ccc(-c4cccnc4)cc3)CC2)nc2ccc(F)cc12,inactive
9,CC(C)CN1CCC(c2nc3ccc(F)cc3c(=O)[nH]2)CC1,inactive
10,CCN1CCCCC12Cc1ccccc1CN(S(=O)(=O)c1ccccc1)C2 (stereo not drawn),inactive
11,COc1ccc(CN2CCC3(Cc4ccccc4CNC3=O)C2)c(O)c1 (stereo not drawn),inactive
12,CCN1CCC(c2nc3ccc(F)cc3c(=O)[nH]2)CC1,inactive
13,N#Cc1ccc(CN2CC(Oc3ccc(F)cc3F)C2)cc1,inactive
14,FC(F)(F)c1cccc(C2=NOC3(CCN(Cc4ccsc4)C3)C2)c1 (stereo not drawn),inactive
15,COCCNC(=O)c1cc(-c2ccc(OC)cc2)nc2onc(C3CCNC3)c12 (stereo not drawn),inactive
16,O=C(c1cc(C2CC2)nc2c1c(C1CCCN1)nn2-c1ccccc1)N1CCOCC1 (stereo not drawn),inactive
17,O=C1NCc2ccccc2CC12CCCN2Cc1cccc(OC(F)(F)F)c1 (stereo not drawn),inactive
18,CN1CC(=O)N(C2CCCNCC2)Cc2c1ncnc2N1CCN(c2ccccn2)CC1 (stereo not drawn),inactive
19,O=C(c1ccc(Cl)cc1)N1CC2(CCN(Cc3ccc(Cl)cc3)C2)Cc2ccccc21 (stereo not drawn),inactive

# — PubChem BioAssay AID1671192 (National Center for Advancing Translational Sciences (NCATS), 2021)
